YB-1 expression – YB-1 expression inhibition. U2OS, qRT-PCR YB-1 vs CDIP delta delta Cp, 16 h; stronger effect = higher value; zero = DMSO, each unit about twofold. delta delta Cp (YB-1 minus CDIP) (no concentration beside the values). hit rate 0.37% among 30,000. AID 434959;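 active = delta delta Cp rounded down to an integer at or above 3, about 3 SD of DMSO wells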;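 note: higher means less YB-1 transcript or more CDIP transcript relative to DMSO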
ROS inducer – inducers of reactive oxygen species in cancer cells; U2OS ROS induction, H2DCF-DA fluorescence; ROS induction (% of piperlongumine), % at 10 µM; hit rate 2% among 46,000; AID 624156; in the data active = ROS induction above about 79%, passing the limit was not always enough; inconclusive = no clear call, values can overlap the other calls
Of the large screens only hits and unclear results are named; the others gave an inactive call. Shown are actives, neighbours in structure and some others; about 2.1% of the full set was active somewhere.

COc1ccc(S(=O)(=O)N(C)C[C@@H]2Oc3ccc(NC(=O)Nc4ccc(F)cc4)cc3CC(=O)N([C@H](C)CO)C[C@H]2C)cc1	none
C[C@H](CO)N1C[C@H](C)[C@H](CN(C)S(=O)(=O)c2ccc(F)cc2)Oc2ccc(NC(=O)Nc3ccc(F)cc3)cc2CC1=O	none
C[C@@H]1CN([C@@H](C)CO)C(=O)Cc2cc(N(C)C)ccc2O[C@@H]1CN(C)S(=O)(=O)c1ccc(F)cc1	none
Cc1ccc(-c2nnc(SCC(=O)Nc3ccc(Br)c(Cl)c3)n2C)cc1	none (no result: YB-1 expression)
CCOC(=O)c1cnc2c(ccc3ccccc32)c1NCC(C)C	none (no result: YB-1 expression)
Cc1ccc(S[C@]2(C(=O)NC3CC3)CC(=O)N(C3CCCCC3)[C@@H]2c2ccc(CO)cc2I)cc1	none
CC(C)NC(=O)Nc1ccc2c(c1)CC(=O)N([C@H](C)CO)C[C@H](C)[C@H](CN(C)Cc1ccc(C(F)(F)F)cc1)O2	none
C[C@H](CO)N1C[C@H](C)[C@@H](CN(C)C(=O)Nc2ccc(C(C)(C)C)cc2)OCc2cnnn2CCCC1=O	none
CNC[C@@H]1Oc2ccc(NC(=O)NC(C)C)cc2CC(=O)N([C@H](C)CO)C[C@@H]1C	ROS inducer 127
C[C@@H]1CCCCO[C@@H](CN(C)S(=O)(=O)c2ccc(F)cc2)[C@@H](C)CN([C@H](C)CO)C(=O)c2cc(NS(=O)(=O)c3ccc(F)cc3)ccc2O1	none
CC(C)OC(=O)CSc1nc(-c2cccs2)cc(C(F)(F)F)c1C#N	none (no result: YB-1 expression)
C[C@H](CO)N1C[C@H](C)[C@H](CN(C)C)Oc2c(NC(=O)c3ccncc3)cccc2C1=O	YB-1 expression 3.6
C[C@H]1CN([C@@H](C)CO)C(=O)Cc2cc(NC(=O)Cc3cn(C)c4ccccc34)ccc2O[C@H]1CN(C)CC1CCCCC1	none
CC1(C)CCc2cc(-c3ccn(S(=O)(=O)c4ccc(Cl)cc4)n3)ccc2O1	ROS inducer 96.4
O=C1O[C@H](c2ccccc2)[C@H](c2ccccc2)N2[C@H]1[C@@H](C(=O)NC[C@H](O)c1ccccc1)[C@]1(C(=O)Nc3ccc(C#CC4(O)CCCCCC4)cc31)[C@H]2c1ccccc1OCCO	none
COc1ccc(NC(=O)N(C)C[C@H]2Oc3ccc(NS(=O)(=O)c4cccs4)cc3CC(=O)N([C@H](C)CO)C[C@H]2C)cc1	none
COc1ccc(-c2c(C)nn3c(N)c(-c4ccccc4)cnc23)cc1	ROS inducer 120 (no result: YB-1 expression)
O=C(O)c1cccc(Nc2nc(Nc3ccccc3)nc(N3CCCC3)n2)c1	ROS inducer 150 (no result: YB-1 expression)
CNC[C@@H]1Oc2c(NC(=O)c3ccncc3)cccc2C(=O)N([C@@H](C)CO)C[C@H]1C	none
CC1CCc2sc3ncnc(NCCN4CCOCC4)c3c2C1 (centres undefined)	ROS inducer 80 (no result: YB-1 expression)
Cc1ccc(-c2cn3c4ccccc4nc3n2CCN2CCOCC2)cc1	none (no result: YB-1 expression)
Cc1ccnc(N=Cc2c(C)[nH]n(-c3ccccc3)c2=O)c1	none
C=CCOC(=O)[C@H]1[C@@H]2C(=O)O[C@@H](c3ccccc3)[C@@H](c3ccccc3)N2[C@@H](c2ccc(OCCOC(=O)[C@@H]3C[C@@H]4C(=O)NCC(=O)N4[C@@H]3c3ccc(O)cc3)cc2)[C@]12C(=O)Nc1ccc(I)cc12	none
O=C1/C(=C/c2ccc(O)cc2)SC(=S)N1CCc1ccccc1	ROS inducer 127
C[C@H]1CN([C@@H](C)CO)C(=O)c2cccc(NC(=O)Nc3cccc4ccccc34)c2O[C@H]1CN(C)S(=O)(=O)c1ccc(F)cc1	none
C=CCN1Cc2ccccc2[C@H]2OC(c3ccc(OCCCO)cc3)=N[C@@]2(CCS(=O)(=O)c2ccccc2)C1=O	ROS inducer 113.0
COc1ccc(-c2cc(-c3ccccc3)nc(SCC(=O)N3CCCCC3)c2C#N)cc1	none (no result: YB-1 expression)
COc1ccccc1CN(C)C[C@H]1OCc2cnnn2CCCC(=O)N([C@@H](C)CO)C[C@H]1C	none
COc1ccc([N+](=O)[O-])cc1NC(=O)C1(c2ccc(OC)c(OC)c2)CCCCC1	ROS inducer 149 (no result: YB-1 expression)
O=C1C2C(c3ccccc3)C=CC(c3ccccc3)C2C(=O)N1C1CCCCC1 (centres undefined)	none (no result: YB-1 expression)
Cc1noc(C)c1S(=O)(=O)Nc1cccc2c1O[C@H](CN(C)S(=O)(=O)c1ccc(Cl)cc1)[C@H](C)CN([C@@H](C)CO)C2=O	ROS inducer 103
O=C(NCc1ccccn1)c1cc2nc(-c3ccccc3)cc(-c3ccccc3)n2n1	ROS inducer 141 (no result: YB-1 expression)
C[C@H](CO)N1C[C@H](C)[C@H](CN(C)S(=O)(=O)c2cccs2)Oc2ncc(C#Cc3ccccc3)cc2C1=O	none
CCCCC(=O)N(Cc1ccc(-c2ccccc2-c2nn[nH]n2)cc1)[C@H](C(=O)O)C(C)C	none
CCCN(CCC)S(=O)(=O)c1ccc(C(=O)Nc2ccc3sc(SC)nc3c2)cc1	ROS inducer 168 (no result: YB-1 expression)
COCCOC(=O)N1C(=O)[C@@]2(c3cc(C#Cc4ccc(OC)cc4)ccc31)[C@H](C(N)=O)[C@H]1C(=O)O[C@H](c3ccccc3)[C@H](c3ccccc3)N1[C@@H]2c1ccccc1OCCO	YB-1 expression 9.5
COc1cc(C2C(C#N)=C(C)Nc3oc(C)nc32)ccc1OCCN1CCOCC1 (centres undefined)	ROS inducer 116
COc1ccc(S(=O)(=O)N(C)C[C@H]2Oc3ccc(NC(=O)Nc4ccccc4)cc3CC(=O)N([C@H](C)CO)C[C@H]2C)cc1	none
C[C@H](CO)N1C[C@H](C)[C@H](CN(C)C(=O)Nc2ccc(F)cc2)Oc2ccc(NS(=O)(=O)c3ccc(Cl)cc3)cc2CC1=O	ROS inducer 89
C[C@@H]1CN([C@@H](C)CO)C(=O)c2cc(NC(=O)NC3CCCCC3)ccc2O[C@@H]1CN(C)C(=O)Nc1ccc(C(F)(F)F)cc1	none
C[C@H]1CN([C@@H](C)CO)C(=O)c2cccc(NS(=O)(=O)c3cn(C)cn3)c2O[C@H]1CN(C)S(=O)(=O)c1ccc(F)cc1	none
C[C@H](CO)N1C[C@H](C)[C@H](CN(C)CC2CCCCC2)Oc2ccc(NC(=O)Cc3ccccc3)cc2CC1=O	none
C[C@H](CO)N1C[C@H](C)[C@H](CN(C)Cc2ccc(Oc3ccccc3)cc2)Oc2ccc(NC(=O)Cc3cn(C)c4ccccc34)cc2CC1=O	none
C[C@@H]1CN([C@@H](C)CO)C(=O)CCCn2cc(nn2)CO[C@H]1CN(C)C(=O)Nc1cccc(Oc2ccccn2)c1	none
CN1C(=O)C(O)(CC(=O)c2ccccc2)c2ccccc21 (centres undefined)	none (no result: YB-1 expression)
C[C@H](CO)N1C[C@H](C)[C@H](CN(C)C(=O)Nc2ccc(F)cc2)Oc2c(NC(=O)C3CC3)cccc2C1=O	none
CC1CCc2c(sc3ncnc(NCCCOC(C)C)c23)C1 (centres undefined)	none (no result: YB-1 expression)
COc1ccc(CN(C)C[C@H]2Oc3ccc(NS(=O)(=O)c4ccc(F)cc4)cc3CC(=O)N([C@H](C)CO)C[C@H]2C)cc1	none
Cc1[nH]n(-c2ccccc2)c(=O)c1/C=C1\C=NN=C1c1ccccc1	ROS inducer 105.9
COc1ccc(C2OCC3C(c4cc(OC)c5c(c4)OCO5)OCC23)cc1OC (centres undefined)	YB-1 expression 5.01
C[C@@H]1CN([C@H](C)CO)C(=O)c2cc(NC(=O)Nc3ccc(C(F)(F)F)cc3)ccc2O[C@H]1CN(C)C(=O)Nc1ccc2c(c1)OCO2	none
Clc1ccc(-c2csc3ncnc(NCCN4CCOCC4)c23)cc1	ROS inducer 139 (no result: YB-1 expression)
COc1cc(OC)c(NC(=O)c2c(C)nn(-c3ccccc3)c2-n2cccc2)cc1Cl	none (no result: YB-1 expression)
COC(=O)c1sc2nc(C)cc(C(F)(F)F)c2c1N	none (no result: YB-1 expression)
Cc1cc(C)c(NC(=O)CN(c2ccc(C)c(C)c2)S(C)(=O)=O)c(C)c1	none (no result: YB-1 expression)
CC1=Nc2cc(C(=O)O)ccc2Sc2c(C)ccc(C)c21	none (no result: YB-1 expression)
O=C(Nc1ccccc1)N(Cc1ccccc1)c1cccc2ccccc12	none
C[C@@H]1CN([C@@H](C)CO)C(=O)CCCn2nncc2CO[C@H]1CN(C)C(=O)Nc1ccccc1F	none
C[C@H](CO)N1C[C@H](C)[C@@H](CN(C)Cc2ccc(Cl)c(Cl)c2)Oc2c(NC(=O)c3ccc(-c4nccs4)cc3)cccc2C1=O	ROS inducer 97
C[C@@H]1CN([C@H](C)CO)C(=O)c2cccc(NC(=O)CCCCCC(=O)Nc3ccccc3N)c2O[C@@H]1CN(C)C(=O)Nc1ccc(F)cc1	none
[N-]=[N+]=NCc1ccccc1C[C@]1(C(=O)NCC(O)CO)N=C(c2ccc(OCCCO)cc2)O[C@H]1c1ccccc1 (some centres undefined)	none
COc1ccc(-c2cnc3c(c2)C(=O)N([C@H](C)CO)C[C@H](C)[C@H](CN(C)C(=O)Nc2cccc4ccccc24)O3)cc1	none
